# Screens as filed in PubChem BioAssay.
# Rows were chosen to be rich in hits. Some 1.4% of all compounds tested hit in one or more screens of this group.
# CCT chaperon mod: High-Throughput Screening for Modulators of Cytosolic Chaperonin Activity; purified chaperonin ATPase assay, HTRF ADP detection, 30 min; 0.3% of 360,000 active; activity change, % (test concentration not listed), hits read low; in the data active = activity change below about -30%; also: % is scaled to controls: 0 for no effect and ±100 for the full control effect
#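 ATPase activity: ADP formed was measured by HTRF Transcreener (665/615 nm ratio) after 30 min at 37 deg C with 10 uM ATP. Compounds screened at one 76 uM concentration against 40 or 20 nM TRiC in Tris pH 7.4/KCl/MgCl2/DTT buffer.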
# ALOX12 inh: Primary qHTS assay for inhibitors of human arachidonate 12S-lipoxygenase (ALOX12): Round 2; Polyunsaturated fatty acid lipoxygenase ALOX12 (Homo sapiens), P18054; purified 12hLO, xylenol orange hydroperoxide absorbance; Potency, µM (highest dose often 108 µM), for inactives: top-dose activity change, negative = inhibition, hits mostly inhibitors; 1.1% of 580,000 active; also: potency is read from the fitted curve at half-maximal effect; % is scaled to controls: 0 for no effect and ±100 for the full control effect
#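 Hydroperoxide product was detected by ferrous iron/xylenol orange as the 573 to 405 nm absorbance ratio. Arachidonic acid at 40 uM (final) was turned over for 30 min at room temperature by 150 nM human 12hLO, pH 7.0 Hepes buffer, after 15 min compound preincubation.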
# PINK1 modulator: A Quantitative High throughput Screen to Identify Chemical Modulators of PINK1 Expression; PINK1 immunofluorescence, high-content cytometry, 24 h; Potency, µM (doses to about 76.6 µM), for inactives: top-dose activation (PINK1 increase), hits mostly activators; 0.2% of 410,000 active; AID 624263, 2012; active = well fitted activation curve with a large enough effect; inconclusive = small, poorly fitted or top-dose-only effect; cell line not stated here; also: potency is read from the fitted curve at half-maximal effect; % of control where 0% means no effect; nearly all actives have a fitted effect of over 65% in size
#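 Compound titrations (5 concentrations, 24 h) on a stable cell line; DMSO and CCCP controls. Endpoint: fixed-cell PINK1 immunofluorescence with mitochondrial, cell and nuclear markers, scanned by microplate cytometer.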
# Mm-Cpn inhibitor: Inhibitors of TCP-1 ring complex (TRiC) of Methanococcus maripaludis (MmCpn): qHTS | purified Mm-Cpn ATPase, ADP Transcreener TR-FRET | Potency, µM (series often up to 76.9 µM), for the others: at the top dose activity, negative = inhibition, hits mostly inhibitors | Chaperonin Mm-Cpn (Methanococcus maripaludis) | 0.031% of 330,000 active; also: potency is read from the fitted curve at half-maximal effect; % is scaled to controls: 0 for no effect and ±100 for the full control effect; nearly all actives have a fitted effect of over 80% in size
#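 Purified archaeal chaperonin (25 nM final) was preincubated with compound for 10 min at 37°C, then ATP (10 uM final) was added for 30 min at 37°C in Tris pH 7.4/KCl/MgCl2/DTT buffer. ADP was quantified by HTRF Transcreener TR-FRET.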
# p53 reactivator: qHTS assay for re-activators of p53 using a Luc reporter | H1299 p53-A138V BP100-luciferase reporter, luminescence, 24 h | AID 504706, 2011 | 0.063% of 320,000 active | Potency, µM (top dose mostly 92.2 µM), for inactives: top-dose activity change, positive = activation, usual class: activators; also: potency is read from the fitted curve at half-maximal effect; % of control where 0% means no effect; nearly all actives have a fitted effect of over 45% in size
#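 H1299 (p53-null), stable ts p53-A138V + BP100-Luc; 1000 cells/well, Opti-MEM/10% FBS; cpd 4 pt, 1:5; 24 h, 37 deg C, 5% CO2; detection reagent 10 min RT; luminescence.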
# S-ASM inh: Inhibitors of Secretory Acid Sphingomyelinase (S-ASM): qHTS. Sphingomyelin phosphodiesterase (Homo sapiens), P17405. placental ASM, HMU-PC fluorogenic substrate, 60 min. Potency, µM (top dose mostly 57.5 µM), for inactives: at the highest dose activity change, negative = inhibition, hits mostly inhibitors. 0.006% of 340,000 active; also: potency is read from the fitted curve at half-maximal effect
# Target sequence (P17405 47-631 limits assumed): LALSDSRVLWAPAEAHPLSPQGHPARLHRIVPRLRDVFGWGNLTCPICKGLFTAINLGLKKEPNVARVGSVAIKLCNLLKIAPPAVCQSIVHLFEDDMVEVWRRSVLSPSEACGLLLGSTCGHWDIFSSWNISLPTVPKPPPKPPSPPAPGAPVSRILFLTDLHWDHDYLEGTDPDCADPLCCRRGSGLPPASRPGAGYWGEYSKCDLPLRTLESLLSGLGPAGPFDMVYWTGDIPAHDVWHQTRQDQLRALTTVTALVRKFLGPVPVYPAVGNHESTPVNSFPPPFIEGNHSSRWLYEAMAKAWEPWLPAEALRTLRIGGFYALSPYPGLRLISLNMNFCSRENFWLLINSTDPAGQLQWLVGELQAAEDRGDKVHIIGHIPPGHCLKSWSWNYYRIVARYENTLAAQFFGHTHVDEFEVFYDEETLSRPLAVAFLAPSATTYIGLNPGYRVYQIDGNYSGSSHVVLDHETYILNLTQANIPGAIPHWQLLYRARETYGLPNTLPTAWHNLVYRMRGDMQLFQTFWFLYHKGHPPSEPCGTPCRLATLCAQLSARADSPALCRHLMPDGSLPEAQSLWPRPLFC
#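 Steps: dispense placental human ASM, pin compound, wait 10 min at room temperature, add HMU-PC0 substrate at 9 uM final, incubate 60 min at 37 °C, add stop solution raising pH to 10, read fluorescence.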
# Numbers without * were called inactive; i = inactive; ? = inconclusive; / = no result given; ! = not active in a repeat; [ ] = dose if it differs, or a comment. Unless noted, calls follow the shape of the dose curve; as a rule, active = well fitted curve in the direction sought with a large enough effect; inconclusive = small, poorly fitted or top-dose-only effect, or another doubt; inactive = no such curve, though single readings can be large; an effect the other way counts as inactive or inconclusive.
SMILES,CCT chaperon mod,ALOX12 inh,PINK1 modulator,Mm-Cpn inhibitor,p53 reactivator,S-ASM inh
C=C(C)CC1Nc2ccccc2NC1CC(=C)C (configuration not stated),-2,28µM*,2%,-4%,6%,4%
CN(C(=O)C12CC3CC(CC(Cl)(C3)C1)C2)C1CCCCC1,/,11%,/,/,/,/
CN(C)c1ccc(-c2nc(-n3ccnc3)c3ccccc3n2)cc1,/,?,1%,/,/,/
Cc1cc2nc3n(c(=O)c2n1CC(=O)Nc1ccc(Cl)cc1F)CCCCC3,/,-18%,/,/,/,/
N#Cc1c(-c2ccc(F)cc2)cc(-c2cccnc2)nc1N,2,-11%,16%,0%,1%,332%
CCOC(=O)c1ccc(CC(=O)c2oc3cc(O)ccc3c2C)o1,-2,16µM*,7%[38.3 µM],-1%,22%,2%
CCN(CC)c1nc2ccccc2nc1C(=O)Nc1cccc(C)c1,/,-9%,/,/,/,/
S=c1[nH]nc(-c2ccc3ccccc3n2)n1-c1ccccc1,-69*,?,-1%,-7%,-8%,-4%
O=c1[nH]c(CCl)nc2cc(-c3ccc(F)cc3)sc12,-40*,-28%,-1%,0%,?,4%
Cc1cccc(C)c1NS(=O)(=O)c1c(C)[nH]c(=O)[nH]c1=O,-37*,?,-2%,-1%,-6%,5%
O=[N+]([O-])c1cc(/C=N/Nc2ccc(S(=O)(=O)Nc3ccc(Cl)cc3)cc2[N+](=O)[O-])ccc1Cl,/,-19%,/,/,/,/
COCCCOc1ccnc(CS(=O)c2nc3ccccc3[nH]2)c1C (configuration not stated),2,45µM*!,0%,-1%,29%,-2%
COC(=O)CSc1nc2ccsc2c(=O)n1Cc1ccco1,/,-2%,/,/,/,/
CCOC(=O)CN1C(=O)S/C(=C/c2ccc(N3CCCCC3)o2)C1=O,-1,7.9µM*,16%,-4%,?,-1%
Cc1ccc(C)c(NC(=S)N/N=C2\CCc3ccccc32)c1,-1,22µM*,?,-1%,16%,-1%
COc1cc(-c2ccccc2)nc2ccccc12,-2,19%,0%,1%,4%,1%
O=C(CSc1oc(-c2ccccc2)nc1S(=O)(=O)c1ccc(Cl)cc1)c1ccccc1,/,7.9µM*,-1%,/,/,/
CCCN1C(=O)S/C(=C\c2ccc(N3CCOCC3)o2)C1=O,-1,40µM*,9%,3%,-4%,-8%
CCc1cc2cc3c(cc2nc1SCC(=O)Nc1nnc(C)s1)OCCO3,-9,-35%,12%[38.3 µM],-10%,4%,0%
O=C(Oc1ccc(C(=S)N2CCOCC2)cc1)c1cccc(Cl)c1,-63*,16%,-1%,-5%,-6%,1%
Fc1ccc(/C=C2\CCCC3=C2NC(=S)NC3c2ccc(F)cc2)cc1 (configuration not stated),/,/,/,3%,-6%,/
COc1ccc(OC)c(C2C3CN(C(C)C)CC=C3C(C#N)=C(N)C2(C#N)C#N)c1 (configuration not stated),-2,0%,40µM*,-1%,-4%,i
Oc1ccc2ccccc2c1CNc1ccc2ccccc2c1,-37*,?,-1%,/,/,-6%
COC(=O)NN=C1CCC(c2ccccc2)CC1 (configuration not stated),0,489%,1%,2%,5%,-5%
Cc1ccc(NC(=O)CCC(=O)O)cc1F,-3,-4%,-4%[38.3 µM],-1%,-1%,3%
SMILES,CCT chaperon mod,ALOX12 inh,PINK1 modulator,Mm-Cpn inhibitor,p53 reactivator,S-ASM inh
Cc1cc2nc3ccc(N(C)C)cc3nc2cc1N,-40*,?,3%,/,/,-8%
CCOc1cc(C(=O)Nc2cc(C)ccn2)cc(OCC)c1OCC,-1,1%,1%,?,-22%,0%
Cc1ccc(C(=O)NC(=S)Nc2ccc(Oc3ccc(Cl)cc3)cc2)cc1,-3,7.9µM*,1%,1%,2%,0%
COc1nccnc1NS(=O)(=O)c1ccc(NC(=S)NC(=O)c2ccccc2F)cc1,0,45µM*,3%,0%,-9%,0%
Fc1ccc(CN2CCN(C(c3ccccc3)c3ccccc3)CC2)cc1,0,-29%,40µM*,-3%,/,12%
CC1CCCN(C(=S)SCC(=O)c2cc(Br)cc(Br)c2O)C1 (configuration not stated),0,6.3µM*,9%,-1%,1%,-1%
COc1ccc(C(C)NC(=S)NCc2ccc(F)cc2)cc1OC (configuration not stated),2,-19%,1%,1%,-5%,0%
COc1ccc(-c2ncc3c(n2)OCCN(c2ccccc2)C3=O)cc1F,/,47%[176 µM],/,/,/,/
COC(=O)C(N)Cc1ccc(O)cc1 (configuration not stated),0,0%,-1%,-1%,1%,2%
C=CCNc1nc(NCc2ccc(NC(C)=O)cc2)c2sc(-c3ccccc3)cc2n1,-1,?,-1%,/,/,/
CCN1c2cc(C(=O)Nc3ccc(F)c(C)c3)ccc2C(=O)N2CCCCCC21 (configuration not stated),/,-1%,/,/,/,/
CC(C)NC(=O)C[C@@H]1O[C@H](CNC(=O)C2CC2)[C@@H](O)[C@H]1O,/,56µM*,/,/,/,/
COc1ccc(C(=S)N2CCOCC2)cc1OC(=O)c1ccc([N+](=O)[O-])cc1,0,25µM*,2%,0%,-2%,-3%
Cc1oc2cc(OCC(=O)O)ccc2c(=O)c1Oc1ccccc1Br,/,32µM*,/,/,/,/
Cc1nc(-c2ccc(O)c(O)c2)cs1,-3,7.1µM*,0%,0%,16%,1%
FC(F)(F)c1cccc(-c2nc3nc(Cl)c(Cl)nc3[nH]2)c1,2,/,2.8µM*,-3%,?,215%
Cc1ccc(NC(=O)CCN2C(=O)C3CCCCC3C2=O)cc1[N+](=O)[O-] (configuration not stated),-53*,12%,2%,-3%,0%,-2%
CC(=O)Oc1ccccc1C(=O)Nc1ccc2c(c1)CN(Cc1ccc(Cl)cc1)C(=O)C(C)O2 (configuration not stated),/,8%,/,/,/,/
COc1cc(/C=C(\C#N)c2nc3ccc(C)cc3[nH]2)cc([N+](=O)[O-])c1O,1,45µM*,8%,-11%,7%,?
CSc1ccc(-c2nc3c(C)cccn3c2Nc2ccc3c(c2)OCCO3)cc1,/,1.4µM*,2%,/,/,/
COCc1cc(N2CCc3onc(-c4cccc5ccccc45)c3C2)ncn1,/,44%,/,/,/,/
